What is called inhibition is the change of the read-out against control, counted positive when it falls.

“And” between values parts separate entries of the source, which are not always exact repeats. Equal values may be shown once. Out of some 300,000 compounds screened, about 3,200 (1.1%) were called active. The sample as a whole holds a higher share of actives than the screen did. Values without a mark were called inactive. Rule as the data show it: active = inhibition above about 75%; inconclusive = no clear call, values can overlap the other calls; inactive = below that; tested in HMLE shEcad cells.

The assay in a line: cancer stem cell viability inhibitors, primary screen, luminescence (AID 2717). As to conditions: cancer stem cell-like cells viability, at 7.5 µM, hits give high values.
Take `COc1ccc(CNc2nc(NCc3ccc(OC)cc3)c3ncn(C4CCCC4)c3n2)cc1`: the inhibition is 62.8%. Take `O=C(OCC(=O)N1CCCCCC1)c1ccc(Br)c(S(=O)(=O)N2CCOCC2)c1`: the inhibition is -10.2%. Next, `CCCCn1c(-c2cccc(C)c2)nc2cc3[nH]c(=O)c(C(C)C)nc3cc21`: 75.5% (active); `CN(C(=O)CSc1cccc[n+]1[O-])C1CCCCC1`: -18.5%. Take `Cc1ccc(/C=N/NC(=O)COc2ccccc2-c2ccccc2)cc1`: the inhibition was 114% (active). For `CN(c1ccccc1)S(=O)(=O)c1ccc(C(=O)N2CCN(c3ccccc3Cl)CC2)cc1`, the inhibition was -0.098%. The result for `COc1ccccc1-c1sc2ccccc2c1C#CC1(O)CCCCC1` reads 105% (active).

In the case of `Cn1nc(C(F)(F)F)c(C(=O)Nc2cccc(C(F)(F)F)c2)c1SCc1ccc(Cl)cc1`, the inhibition is 105% (active).

For the compound `CC1Cc2ccccc2N1S(=O)(=O)c1cccc(C(=O)OCC(=O)N2CCOCC2)c1` (centres undefined), the inhibition is -6.52%. Next, `Cc1ccc(C(=O)/C=C/Nc2ccc(S(=O)(=O)Nc3onc(C)c3C)cc2)cc1`: 6.82%. With `CCC1CCCCN1C(=S)NC(=O)c1ccco1` (centres undefined), the inhibition was 7.21%. On to `CC(C)c1ccc2c(c1)c(SC(C)(C)C)c(CC(C)(C)C(=O)O)n2Cc1ccc(Cl)cc1`, for which the inhibition was 104% (active) and 102% (active). The result for `C=CC[C@@H](CC(=O)N[C@@H](CO)Cc1ccccc1)C(=O)NCCOC(=O)[C@@H](CC=C)CC(=O)OC(C)(C)C` reads -6.46%; that for `Cc1cc(NC(=O)CSc2ncc(C(F)(F)F)cc2Cl)no1`, -11.1%; that for `COc1cc2c(cc1O)[C@H](Cc1ccc(Oc3cc(C[C@@H]4NCCc5cc(OC)c(O)cc54)ccc3O)cc1)NCC2`, 9.97%. As to `Cc1cccc(N=C2NN=C(c3c[nH]c4ccccc34)CS2)c1`, the inhibition was 80% (active). Next, `Cn1cccc1C(=O)OCC(=O)NCCc1ccccc1`: 6.32%. Consider `O=c1ccc2c(-c3ccccc3S(=O)(=O)O)c3ccc(O)c(O)c3oc-2c1O`, for which the inhibition is 25.4%. Next, `CN(C(=O)c1cccc(NC(=O)Cc2ccc([N+](=O)[O-])cc2)c1)C1CCC1`: 1.28%; `CCCCCCSc1ccc(-c2nc3ccc(Cl)cn3c2NCc2ccccc2)cc1`: 61.1%. The result for `O=C(NCCC1=CCCCC1)c1ccc(-n2cncn2)cc1` reads -10.8%. The result for `Cc1cccc2cc3c(N)c(C(=O)N4CCCc5ccccc54)sc3nc12` reads 85.3% (active); that for `COC(=O)C1CCN(C(=O)COC(=O)c2cc(S(=O)(=O)N3CCOCC3)ccc2C)CC1`, 4.55%; that for `O=C(OCC(=O)N1CCc2ccccc21)c1ccc([N+](=O)[O-])cc1`, 8.88%.

As to `C=CC[C@@H](CC(=O)N[C@H](CO)Cc1ccccc1)C(=O)N[C@H](C)COC(=O)[C@@H](CC=C)Cc1ccc(F)cc1`, the inhibition is -14.7%. Next, `CN1C(=O)/C(=C/c2ccc(C(=O)NC3CCCC3)cc2)Oc2ccccc21`: 2.95%; `COc1ccc2sc(-c3ccc(N(C)C)cc3)c(-c3ccc4cc[nH]c4c3)c2c1`: 83.3% (active); `CCn1nccc1C(=O)Nc1ccc(Cl)c(Cl)c1`: 6.24%.

On to `Cc1ccccc1SCC(=O)OCC(=O)N1CC(=O)Nc2ccccc21`, for which the inhibition was -8.14%. Next, `CC(=O)Nc1ccc(S(=O)(=O)Nc2ccc(N3CCCCC3)cc2)cc1`: 21.5%; `OC(CNCC1CCCO1)Cn1c2ccc(Br)cc2c2cc(Br)ccc21` (centres undefined): 116% (active); `Cc1cc(C)c(CN2CCN(C(=O)Cn3ccc(NC(=O)OCc4ccccc4)nc3=O)CC2)c(C)c1`: -17.4%. On to `CC(=O)Nc1ccc(C(=O)/C=C/c2ccc[nH]2)cc1`, for which the inhibition is -8.94%.

On to `O=C1COc2ccc(C(=O)COC(=O)c3ccccc3Cl)cc2N1`, for which the inhibition was -17.8%.

As to `Cc1ccc2nc(-c3cccnc3)c(NC3CCCC3)n2c1`, the inhibition is -4.39%. Consider `Cc1csc(NC(=O)NC2(C(F)(F)F)Oc3ccccc3O2)n1`, for which the inhibition was 36.6%.

`CCN(c1ccccc1)S(=O)(=O)c1cccc(C(=O)NCc2ccccc2CN2CCOCC2)c1`: the inhibition is -15.2%. For `COc1ccc(NS(=O)(=O)c2cc(NC(=O)c3ccc(S(=O)(=O)N(C)C)cc3)ccc2N2CCOCC2)cc1`, the inhibition is -5.14%. With `CN(CC(=O)NCCc1ccc(S(N)(=O)=O)cc1)CC(=O)Nc1ccc(Cl)cc1`, the inhibition is -12.5%. With `CC1CCCCC12NC(=O)N(CC(=O)N1CCN(c3ccccc3)CC1)C2=O` (centres undefined), the inhibition was -3.2%. Next, `COc1ccc(/C=C(\C#N)c2c[nH]c3ccccc23)cc1`: 102% (active); `CC(C)=N/N=C1/NC(=O)C(Cc2ccccc2)S1` (centres undefined): -16.9%; `CCC(C)(C)c1ccc(Oc2ccc(NC(=O)COC(=O)C3=COCCO3)cc2)cc1`: 103% (active). Consider `COc1cc(-c2cc(C(=O)OCC(=O)Nc3ccc4c(c3)OCO4)c3ccccc3n2)cc(OC)c1OC`, for which the inhibition is -14.5%.

Take `COc1cc(NS(=O)(=O)c2ccc(N=Cc3c(C)[nH]n(-c4ccccc4)c3=O)cc2)nc(OC)n1`: the inhibition is -7.07%. The result for `C=C(Br)Cn1c(CCCC)nc2ccccc21` reads 77.7% (active); that for `N#Cc1ccc(CN2CCN(CC(=O)Nc3ccccc3C(=O)NC3CC3)CC2)cc1`, -9.82%; that for `Nn1c(SCC(=O)NC2CCCc3ccccc32)nnc1C1CC1` (centres undefined), -20.9%. The result for `COc1ccc(Cl)cc1NC(=O)CN1CCN(C(=O)N2CCOCC2)CC1` reads -6.19%; that for `COc1cc(OC)cc(C(=O)NCC(=O)OCC(=O)NC(C)CCc2ccccc2)c1` (centres undefined), -13.2%; that for `CCOCc1c(C(=O)N2CCN(Cc3ccc(Br)s3)CC2)oc2ccccc12`, -4.05%. Next, `Cc1nnsc1C(=O)N/N=C/c1ccccc1Cl`: -13.9%; `CCN(CC)S(=O)(=O)c1ccc(N2CCOCC2)c(NC(=O)C(C)Oc2ccc(F)cc2)c1` (centres undefined): -11.2%.

Turning to `Cc1ccc2c(c1)c1ncn(Cc3ccc(F)cc3)c(=O)c1n2C`, the inhibition is 21.8%. Next, `Cc1c(Cl)c([N+](=O)[O-])nn1CCCC(=O)Nc1cc(Cl)ccc1Cl`: -11.4%; `CCC(=O)/C(=C(/O)c1ccccc1)c1nc2ccccc2[nH]1`: -8.67%. Next, `O=C(COC(=O)c1cccnc1Cl)NC12CC3CC(CC(C3)C1)C2`: -4.72%. For the compound `COC(=O)/C=C\C(=O)Nc1cccc([N+](=O)[O-])c1`, the inhibition is 88.5% (active).

As to `CCOC(=O)N1CCN(C(c2cccnc2)c2ccc3cccnc3c2O)CC1` (centres undefined), the inhibition is 30.6%.

As to `CC(C)COc1ccc(C(=O)NNC(=O)CCC(=O)c2cccs2)cc1`, the inhibition was -16.7%. The result for `CCOC(=O)C1=C(NC(=S)NC(=O)c2ccccc2)c2ccccc2CC1(C)C` reads 3.23%. As to `COc1cccc(/C=N/NC(=O)c2[nH]nc3c2CCc2ccccc2-3)c1O`, the inhibition was 111% (active).

As for `CC(C)(C)c1ccc(C(=O)NCCn2c(N)c(C#N)c3nc4ccccc4nc32)cc1`, the inhibition is 35.6%. The result for `O=C(CN1C(=O)c2ccc([N+](=O)[O-])cc2C1=O)Nc1nnc(C2CC2)s1` reads -20.4%; that for `CC(C)(C)OC(=O)N[C@H](C(=O)OC(C)(C)C)c1ccc(Br)cc1`, 0.862%. The result for `O=C(OCC(=O)N1CCN(c2ccccc2)CC1)c1ccc([N+](=O)[O-])s1` reads 0.421%. Next, `COC(=O)c1sc(-c2ccc(C(C)(C)C)cc2)cc1NC(=O)/C=C/C(=O)O`: 119% (active).

Consider `COc1ccc(/C=N/Nc2nc3ccccc3c(=O)[nH]2)cc1`, for which the inhibition is 13%. The result for `O=C(O)/C=C/C(=O)Nc1ccc(F)cc1F` reads -20.2%; that for `C=C(C)COc1ccc(-c2n[nH]c(C)c2-c2ccccc2OC)c(O)c1`, 102% (active). Take `S=C(Nc1cccc(Cl)c1)Nc1ccc2c(c1)OCCO2`: the inhibition was 4.65%. Consider `CN(C)c1ccc(/C=C/C(=O)c2ccc(O)cc2)cc1[N+](=O)[O-]`, for which the inhibition is 26.4%.

As to `O=C(Oc1ccc(-c2nc(-c3ccccn3)no2)cc1)c1ccccc1`, the inhibition is 129% (active). The result for `Cn1nnnc1SCC(=O)Nc1sccc1C(N)=O` reads -11.4%. As to `O=C(N/N=C/c1ccc(O)c2ccccc12)c1cccnc1`, the inhibition was 8.51%.

`Cc1ccc2c(N)c(C(=O)c3ccccc3)sc2n1`: the inhibition is 45.8%. Next, `CC(C)Cn1c(SCC(=O)Nc2ccc(Cl)cc2F)nc(O)cc1=O`: -7.16%; `CCOC(=O)[C@@H]1[C@H]2COc3ccc(Br)cc3[C@H]2N2C(=O)N(c3ccc(C)cc3)C(=O)[C@@]12C`: -5.83%.

With `Cc1cccc(OCC(=O)NCC(=O)N/N=C/c2ccc(N(C)C)cc2)c1`, the inhibition is 4.13%.

Turning to `O=C(COC(=O)C1CCCO1)Nc1nc(-c2ccc(F)cc2)cs1` (centres undefined), the inhibition was -5.39%. Next, `COc1ccc2sc(-c3ccc(N(C)C)cc3)c(C#CCO)c2c1`: 113% (active). For `O=C(CSc1nccn1-c1cccc(F)c1)NC1CCCC1`, the inhibition was -0.605%. Take `O=C(CCNC(=O)c1ccc(Br)cc1)NCC(c1ccco1)N1CCCCC1` (centres undefined): the inhibition was -10.9%.

Take `CCc1cc2c(N3CCN(c4nnc(CC)s4)CC3)ncnc2s1`: the inhibition is 1.61%. With `Cc1c(Cl)c([N+](=O)[O-])nn1Cc1ccc(C(=O)N/N=C\c2cc(Cl)ccc2O)o1`, the inhibition was 106% (active).

Turning to `CN(CC(=O)NC1CCN(Cc2ccccc2)CC1)S(=O)(=O)c1ccc(Cl)s1`, the inhibition was -6.54%. The result for `CN(CC(=O)Nc1ccc(Cl)cc1)C(=O)c1ccc(COc2ccccc2)cc1` reads 22.8%; that for `COc1ccccc1N1CCN(C(=O)CSc2ncnc3c2cnn3-c2ccc(C)c(C)c2)CC1`, 75.8% (active). For `CC(=O)NC(CC(=O)Nc1ccc(S(=O)(=O)N2CCOCC2)cc1)c1ccccc1` (centres undefined), the inhibition was -4.54%.
